Results filed as inconclusive are left out. More than one record can exist for a structure, and the calls need not agree. Calls of active or inactive are those of the source. Rule for the calls, unless noted: active = hit-call score of the fitted dose curve at least 0.9, where 1 is the maximum; inconclusive = response in the unintended direction; inactive = score below 0.9.
Assays:
[1] = Tanguay_ZF_120hpf_JAW_legacy: (Legacy) Oregon State University Tanguay Lab 120 Hour Post-fertilization zebrafish Assay for Jaw Malformation (AID 2283638);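 for AC50: active means more embryos with jaw malformation than DMSO controls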
Procedure, shortened: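 Binary jaw-malformation calls at 120 hpf by brightfield imaging; DMSO (0.64% v/v) = baseline. Embryos: 5D wild-type, pronase-dechorionated, one per well from 6 hpf, static exposure, 28C, sealed, dark.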

[2] = Tanguay_ZF_120hpf_OTIC_legacy: (Legacy) Oregon State University Tanguay Lab 120 Hour Post-fertilization zebrafish Assay for Otic Vesicle Malformation (AID 2283639)
Procedure, shortened: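 Embryos from 5D wild-type adults exposed in plates; DMSO 0.64% v/v final. Sealed, light-protected, 28C, static to 120 hpf. Otic vesicle malformation recorded as binary endpoint; gain-of-signal fitted vs DMSO.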

[3] = Tanguay_ZF_120hpf_BRAI_legacy: (Legacy) Oregon State University Tanguay Lab 120 Hour Post-fertilization zebrafish Assay for Brain Malformation (AID 2283641)
Procedure, shortened: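 Read-out: binary brain morphology call at 120 hpf (brightfield), fitted in gain-of-signal direction vs DMSO. Wild-type Tropical 5D embryos, static exposure, 28C, 0.64% DMSO final; 5uM trimethyltin chloride as positive control.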

[4] = Tanguay_ZF_120hpf_SOMI_legacy: (Legacy) Oregon State University Tanguay Lab 120 Hour Post-fertilization zebrafish Assay for Somite Malformation (AID 2283647)
Procedure, shortened: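 Binary brightfield scoring of somite defects at 120 hpf in 5D wild-type larvae; one dechorionated embryo per well, static exposure from 6 hpf, 28C, sealed and dark. Final DMSO 0.64%; trimethyltin chloride 5uM positive control.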

[5] = Tanguay_ZF_120hpf_PFIN_legacy: (Legacy) Oregon State University Tanguay Lab 120 Hour Post-fertilization zebrafish Assay for Pectoral Fin Malformation (AID 2283648);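 note: each larva judged yes or no for fin defect by brightfield with dead larvae skipped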
Procedure, shortened: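 Tropical 5D wild-type embryos, dechorionated with pronase at 4 hpf, were placed singly in wells at 6 hpf and statically exposed until 120 hpf at 28C, sealed and dark, with 0.64% (vol/vol) final DMSO; pectoral fin malformation scored present/absent.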

[6] = Tanguay_ZF_120hpf_CFIN_legacy: (Legacy) Oregon State University Tanguay Lab 120 Hour Post-fertilization zebrafish Assay for Caudal Fin Malformation (AID 2283649)
Procedure, shortened: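 Dechorionated 5D wild-type zebrafish, static exposure 6–120 hpf, 28C, sealed and dark, 0.64% v/v DMSO final. Binary fin-malformation call at 120 hpf, brightfield; gain of signal vs DMSO baseline.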

[7] = Tanguay_ZF_120hpf_PIG_legacy: (Legacy) Oregon State University Tanguay Lab 120 Hour Post-fertilization zebrafish Assay for Pigmentation Malformation (AID 2283650)
Procedure, shortened: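 Tropical 5D wild-type zebrafish embryos, dechorionated with pronase at 4 hpf, were exposed singly from 6 hpf to 120 hpf statically at 28C in sealed, dark plates with 0.64% DMSO; pigmentation scored present/absent by brightfield microscopy, fitted against DMSO.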

[8] = Tanguay_ZF_120hpf_CIRC_legacy: (Legacy) Oregon State University Tanguay Lab 120 Hour Post-fertilization zebrafish Assay for Circulatory Malformation (AID 2283651)
Procedure, shortened: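 Read-out: presence or absence of circulatory malformation at 120 hpf, scored by brightfield microscopy, fitted in the gain-of-signal direction against DMSO baseline. Wild-type 5D larvae were exposed from 6 hpf after enzymatic chorion removal.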

[9] = Tanguay_ZF_120hpf_SWIM_legacy: (Legacy) Oregon State University Tanguay Lab 120 Hour Post-fertilization zebrafish Assay for Swim Bladder Malformation (AID 2283654);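 note: swim bladder malformation in each larva scored yes or no under brightfield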
Procedure, shortened: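 Dechorionated Tropical 5D wild-type embryos, placed singly from 6 hpf, were statically exposed at 28C to 120 hpf with 0.64% DMSO final; swim bladder malformation was scored present/absent by brightfield microscopy, gain of signal relative to DMSO controls.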

[10] = Tanguay_ZF_120hpf_NC_legacy: (Legacy) Oregon State University Tanguay Lab 120 Hour Post-fertilization zebrafish Assay for Notochord and Tail Malformation (AID 2283656)
Procedure, shortened: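 Dechorionated Tropical 5D wild-type zebrafish embryos, one per well from 6 hpf, statically exposed to 120 hpf at 28C in 0.64% DMSO final. Notochord distortion scored present/absent by brightfield; dead embryos excluded.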

[11] = Tanguay_ZF_120hpf_PE_legacy: (Legacy) Oregon State University Tanguay Lab 120 Hour Post-fertilization zebrafish Assay for Pericardial Edema (AID 2283640);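 for AC50: potency for increased incidence of pericardial edema versus DMSO baseline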
Procedure, shortened: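 Static waterborne exposure, 5D wild-type embryos, 28C, to 120 hpf; final DMSO 0.64% (vol/vol). Binary PE call at 120 hpf by brightfield; fitted upward vs DMSO baseline. 5uM trimethyltin chloride as positive control.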

[12] = Tanguay_ZF_120hpf_TRUN_legacy: (Legacy) Oregon State University Tanguay Lab 120 Hour Post-fertilization zebrafish Assay for Truncated Body (AID 2283655)
Procedure, shortened: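 Whole-embryo zebrafish screen: dechorionated 5D embryos, static exposure 6–120 hpf, 28C, sealed foil-covered plates, 0.64% DMSO. Binary truncation call; gain of signal versus DMSO baseline.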

[13] = test system: Thyroperoxidase (TPO), gene 54314; experiment: CCTE_Simmons_AUR_rTPO: CCTE's Amplex UltraRed Assay for Thyroperoxidase (TPO) Inhibition, Simmons Lab (AID 2283662);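 for AC50: potency for loss of signal meaning inhibition of peroxidase activity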
Procedure, shortened: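 Rat thyroid microsomes (5 ug protein) were incubated with test compound (8 concentrations, 5 nM–87.5 uM final, 0.5% DMSO), 25 uM Amplex UltraRed and 300 uM H2O2 in 200 mM phosphate buffer for 30 min at 37C in the dark; fluorescence read at 544/590 nm.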

[14] = CCTE_Simmons_CellTiterGLO_HEK293T: Viability Assessment in CCTE's Assays for Thyroperoxidase (TPO) Inhibition, Simmons Lab (AID 2283665);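 for AC50: cells exposed to compound for 24 h before readout; actives reduce ATP signal below DMSO vehicle meaning cytotoxicity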
Procedure, shortened: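 HEK293T, 10 000 cells/well, DMEM + 1% FBS; 8-pt titration 5 nM–87.5 uM [final], 0.5% DMSO; 24 hr, 37C, 5% CO2; CellTiter-Glo luminescence; n=3 biological replicates.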

[15] = Tanguay_ZF_120hpf_TR_legacy: (Legacy) Oregon State University Tanguay Lab 120 Hour Post-fertilization zebrafish Assay for Touch Response (AID 2283667)
Procedure, shortened: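 Tropical 5D wild-type zebrafish embryos were exposed statically in sealed, foil-covered plates at 28C until 120 hpf, with 0.64% (vol/vol) final DMSO. Touch response was scored as present or absent; embryos that died were not scored.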

[16] = read-out: kallikrein-3 (KLK3), KLK3 (gene 354); experiment: LTEA_HepaRG_KLK3: Life Technologies and Expression Analysis (LTEA) Assay for kallikrein-3 (KLK3) using HepaRG (AID 2283652; active = hit-call score of the fitted dose curve at least 0.9, where 1 is the maximum; inactive = score below 0.9); settings: mRNA level, 48 h; actives raise or lower the signal
Procedure, shortened: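 Differentiated human HepaRG cells in serum-free induction medium exposed 48 h in duplicate, eight-point half-log series from 100 uM in 0.5% DMSO. KLK3 mRNA by qRT-PCR, normalised to ACTB, GAPDH, POLR2A; bidirectional fit versus DMSO.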

[17] = read-out: solute carrier (SLC22A6), SLC22A6 (gene 9356); experiment: LTEA_HepaRG_SLC22A6: Life Technologies and Expression Analysis (LTEA) Assay for solute carrier (SLC22A6) using HepaRG (AID 2283653; active = hit-call score of the fitted dose curve at least 0.9, where 1 is the maximum; inactive = score below 0.9); settings: mRNA level, 48 h; actives raise or lower the signal
Procedure, shortened: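 HepaRG, human liver line; 48 h chemical exposure; 8-pt half-log series from 100 uM in 0.5% DMSO, duplicate wells. Readout: TaqMan qRT-PCR of SLC22A6 mRNA, housekeeping-normalised; bidirectional curve fit vs DMSO baseline.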

[18] = read-out: solute carrier (SLC10A1), SLC10A1 (gene 6554); experiment: LTEA_HepaRG_SLC10A1: Life Technologies and Expression Analysis (LTEA) Assay for solute carrier (SLC10A1) using HepaRG (AID 2283657; active = hit-call score of the fitted dose curve at least 0.9, where 1 is the maximum; inactive = score below 0.9); settings: mRNA level, 48 h; actives raise or lower the signal
Procedure, shortened: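 Differentiated HepaRG cells were plated 48 h, then exposed in serum-free induction medium for 48 h to 8 concentrations (top 100 uM, half-log steps, 0.5% DMSO). SLC10A1 mRNA was quantified by qRT-PCR normalized to ACTB, GAPDH, POLR2A; bidirectional fit versus DMSO.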

[19] = read-out: matrix metalloproteinase-1 (MMP1), MMP1 (gene 4312); experiment: LTEA_HepaRG_MMP1: Life Technologies and Expression Analysis (LTEA) Assay for matrix metalloproteinase-1 (MMP1) using HepaRG (AID 2283658; active = hit-call score of the fitted dose curve at least 0.9, where 1 is the maximum; inactive = score below 0.9); settings: mRNA level, 48 h; actives raise or lower the signal
Procedure, shortened: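 MMP1 transcript read by TaqMan qRT-PCR (Fluidigm array) after 48 h chemical exposure of HepaRG cells in serum-free induction medium. Eight-point half-log series, top 100 uM, 0.5% DMSO vehicle. Bidirectional curve fit against DMSO baseline.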

[20] = read-out: Cytochrome P450 (CYP24A1_1), CYP24A1 (gene 1591); experiment: LTEA_HepaRG_CYP24A1_1: Life Technologies and Expression Analysis (LTEA) Assay for Cytochrome P450 (CYP24A1_1) using HepaRG (AID 2283671; active = hit-call score of the fitted dose curve at least 0.9, where 1 is the maximum; inactive = score below 0.9); settings: mRNA level, 48 h; actives raise or lower the signal
Procedure, shortened: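 HepaRG, 48 h exposure, 8-pt half-log series from 100 uM in 0.5% DMSO, duplicates. Readout: TaqMan qRT-PCR of CYP24A1 mRNA, housekeeping-normalized (ACTB/GAPDH/POLR2A). Bidirectional curve fit vs DMSO baseline.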

Measured: AC50

CC1(C)NC(=O)N(c2ccc([N+](=O)[O-])c(C(F)(F)F)c2)C1=O
inactive: [1] | [2] | [3] | [4] | [5] | [6] | [7] | [8] | [9] | [10]

Clc1ccccc1C(c1ccccc1)(c1ccccc1)n1ccnc1
active: [1] 1.2 µM | [11] 24.8 µM | [3] 87.3 µM | [4] 61.3 µM
inactive: [2] | [5] | [6] | [8] | [9] | [10]

CC[C@@H]1C[C@H](N(Cc2cc(C(F)(F)F)cc(C(F)(F)F)c2)C(C)=O)c2cc(C(F)(F)F)ccc2N1C(=O)OC(C)C
inactive: [1] | [2] | [11] | [3] | [4] | [5] | [6] | [7] | [8] | [9]

OC12N=C(c3ccccc3)SC1Cc1cc(Cl)ccc12 (stereo not drawn)
active: [1] 45.3 µM | [4] 117 µM | [6] 48.1 µM | [7] 44.5 µM | [12] 48.2 µM | [13] 13 µM | [14] 29.7 µM | [15] 14.9 µM
inactive: [2] | [3] | [5] | [8] | [9]

O=C1c2ccccc2C(=O)N1CCc1noc(-c2ccc(CN3CCCCCC3)s2)n1
active: [18] 11.1 µM
not listed: [11] | [12] | [13] | [14]
inactive: all other assays above

Oc1ccccc1
inactive: [1] | [2] | [11] | [3] | [4] | [5] | [7] | [9] | [10] | [13] | [14]
active: [13] 23.6 µM

O=CCCCC=O
inactive: [1] | [2] | [11] | [3] | [4] | [5] | [6] | [7] | [9] | [12] | [10]

O=C(O)Cc1cc(I)c(Oc2ccc(O)c(I)c2)c(I)c1
active: [1] 0.089 µM | [7] 0.177 µM | [13] 0.32 µM
not listed: [15] | [16] | [17] | [18] | [19] | [20]
inactive: all other assays above

O=c1ccc2ccccc2o1
inactive: [1] | [2] | [11] | [3] | [4] | [5] | [6] | [7] | [8] | [10]

CN(C)C(=O)C1(N2CCCCC2)CCN(CC[C@@]2(c3ccc(Cl)c(Cl)c3)CN(C(=O)c3ccccc3)CCO2)CC1
not listed: [13] | [14] | [15] | [16] | [17] | [18] | [19] | [20]
inactive: all other assays above

CCCCCCCCOC(=O)c1cc(O)c(O)c(O)c1
active: [13] 0.921 µM | [14] 7.69 µM
not listed: [15] | [16] | [17] | [18] | [19] | [20]
inactive: all other assays above

Cc1ccc(C(C)C)cc1
inactive: [1] | [2] | [3] | [4] | [5] | [6] | [7] | [8] | [9] | [12] | [10]

O=C(O)Cn1c(=O)n(Cc2ccc(Br)cc2F)c(=O)c2ccc(Cl)cc21
inactive: [1] | [2] | [3] | [4] | [5] | [6] | [7] | [8] | [9] | [12] | [10]

CC(O)CC(C)(C)O (stereo not drawn)
not listed: [13] | [14] | [15] | [16] | [17] | [18] | [19] | [20]
inactive: all other assays above

CC1=CC(=O)/C(=C(/C)O)C(=O)O1
inactive: [1] | [2] | [11] | [3] | [5] | [6] | [7] | [8] | [10]

C[C@]12CC[C@@H]3c4ccc(O)cc4CC[C@H]3[C@@H]1CC[C@H]2O
active: [18] 72.6 µM | [13] 4.06 µM
not listed: [11] | [15] | [16]
inactive: all other assays above

Cc1oc2c(NC(=O)c3c(Cl)cccc3Cl)cccc2c1C(C)(C)O
inactive: [1] | [2] | [3] | [4] | [5] | [6] | [7] | [8] | [9] | [12] | [10]

Reference: PubChem BioAssay (EPA / NIEHS)
